Test systems include DU-145 prostate; K-562 leukemia; MALME-3M melanoma; MDA-MB-231 breast; RXF 393 renal; SF-268 CNS; SF-295 CNS; SF-539 CNS; UACC-257 melanoma; M14 melanoma; HCT-15 colon; HT29 colon; SNB-75 CNS; SNB-19 CNS; U251 CNS; PC-3 prostate; SK-MEL-5 melanoma; UACC-62 melanoma; LOX IMVI melanoma; SK-MEL-28 melanoma.
What all share (experiment): NCI-60 one-dose screen, 48 h (100 = growth as untreated, 0 = no growth, -100 = all killed)
Details in all cases: 10 µM unless noted

From PubChem BioAssay (NCI) come the findings set out here.

About 83,000 compounds went through this panel and 20% of them were active in at least one assay; those are over-represented in the sample as a whole.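 48-hour exposure, single concentration, 96-well plates; percent growth endpoint where 0 means no net growth. Active: below 10.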 Values without a mark were called inactive. The source made the active and inactive calls.

Consider `Nc1c(C(=O)Nc2ccccc2Cl)sc2nc3c(cc12)C(O)CCC3` (stereo not given), for which the growth is 14.4% in the test on DU-145 prostate; 10.9% in the test with K-562 leukemia; 76.2% with MALME-3M melanoma; 58.2% with MDA-MB-231 breast; 19.6% in the test with RXF 393 renal; 65.6% with SF-268 CNS. In addition, the growth in the test on SF-295 CNS was 22.8%; with SF-539 CNS, 3.94% (active); in the test on UACC-257 melanoma, 56.8%; in the test with M14 melanoma, 19.9%; with HCT-15 colon, 30.5%; with HT29 colon, 6.13% (active). The growth in the test on SNB-75 CNS is 22.9%; in the test on SNB-19 CNS, 41.6%; in the test with U251 CNS it was 29.4%; in the test with PC-3 prostate, 36.8%; in the test with SK-MEL-5 melanoma, 21.4%; in the test on UACC-62 melanoma, 47.9%. Also, the results for the growth in the test with LOX IMVI melanoma and in the test on SK-MEL-28 melanoma were 45.5% and 79.2%, respectively.

For the compound `C=C1C(=O)O[C@H]2[C@H]1CC/C(COC(=O)CSCCSCC(=O)OC/C1=C/CC[C@@]3(C)O[C@H]3[C@H]3OC(=O)C(=C)[C@@H]3CC1)=C\CC[C@@]1(C)O[C@@H]21`, the growth with DU-145 prostate was 32.3%; in the test on K-562 leukemia, 1.81% (active); with MALME-3M melanoma, -8.71% (active); with MDA-MB-231 breast, -37.2% (active); in the test on RXF 393 renal, -85.1% (active); with SF-268 CNS it was 16.7%. The growth in the test on SF-295 CNS is 67.2%; in the test with SF-539 CNS it was 1.67% (active); in the test on UACC-257 melanoma, 49.9%; in the test on M14 melanoma, 3.06% (active); in the test on HCT-15 colon, -18.1% (active); in the test with HT29 colon, 0.0255% (active). The growth in the test on SNB-75 CNS was 56.6%; in the test on SNB-19 CNS, 55.9%; with U251 CNS, 7.29% (active); in the test on PC-3 prostate, 1.19% (active); with SK-MEL-5 melanoma, 78.4%; with UACC-62 melanoma, 25.6%. The growth is -53.3% (active) in the test with LOX IMVI melanoma and 4.71% (active) in the test with SK-MEL-28 melanoma.

With `COc1ccc2[nH]cc(-c3nc(-c4cn(C)c5c(Cl)nccc45)cs3)c2c1`, the growth in the test with DU-145 prostate was 40.7%; in the test with K-562 leukemia it was 17.9%; with MALME-3M melanoma it was 72.1%; in the test with MDA-MB-231 breast, 48.2%; in the test with RXF 393 renal, 32.5%; with SF-268 CNS, 73%. In addition, the growth with SF-295 CNS was 37.9%; in the test on SF-539 CNS, 23.3%; in the test with UACC-257 melanoma, -33% (active); in the test on M14 melanoma it was 14%; in the test with HCT-15 colon it was 0.0691% (active); with HT29 colon, 9.12% (active). The growth is 61.6% with SNB-75 CNS; 79.2% with SNB-19 CNS; 16.3% with U251 CNS; 23.4% in the test with PC-3 prostate; 34.5% in the test on SK-MEL-5 melanoma; 43.8% in the test with UACC-62 melanoma. For the same compound, the figures for the growth in the test with LOX IMVI melanoma and in the test on SK-MEL-28 melanoma were 21% and 46%, respectively.

For `Cc1ccc(-c2csc(NC(=O)CN3CCN(c4cc5c(cc4F)c(=O)c(C(=O)O)cn5C4CC4)CC3)n2)cc1`, the growth with DU-145 prostate was 13.1%; in the test with K-562 leukemia, 9.66% (active); with MALME-3M melanoma, -2.34% (active); with MDA-MB-231 breast, 6.47% (active); in the test on RXF 393 renal it was 27.2%; in the test with SF-268 CNS, 23.2%. Moreover, the growth is -2.97% (active) with SF-295 CNS; 23.7% in the test on SF-539 CNS; -12.9% (active) in the test on UACC-257 melanoma; 23% in the test with M14 melanoma; 10.2% in the test with HCT-15 colon; 0.375% (active) in the test on HT29 colon. Besides, the growth with SNB-75 CNS is 20.1%; with SNB-19 CNS it was 27.7%; in the test on U251 CNS, 7.62% (active); in the test on PC-3 prostate it was 6.64% (active); with SK-MEL-5 melanoma, -26.4% (active); with UACC-62 melanoma, 19.1%. Also, the growth in the test on LOX IMVI melanoma was 0.737% (active); in the test on SK-MEL-28 melanoma, 41%.

As to `CN(C)CCCn1c2c(c3ncccc3c1=O)C(=O)c1ccccc1-2`, the growth in the test with DU-145 prostate is 39.3%; with K-562 leukemia, 24.7%; in the test with MALME-3M melanoma, 61.9%; with MDA-MB-231 breast, 63.6%; in the test on RXF 393 renal, 57.3%; with SF-268 CNS, 42.3%. Besides, the growth in the test with SF-295 CNS was 50.7%; in the test on SF-539 CNS, 21%; with UACC-257 melanoma, 72.8%; in the test with M14 melanoma it was 48.6%; with HCT-15 colon, 28.6%; in the test with HT29 colon, 20.9%. For the same compound, the growth in the test on SNB-75 CNS is 79%; with SNB-19 CNS, 37.3%; with U251 CNS, 29%; with PC-3 prostate, 39%; with SK-MEL-5 melanoma it was 30.7%; in the test on UACC-62 melanoma, 34.6%. The growth was 19.1% in the test with LOX IMVI melanoma and 65% with SK-MEL-28 melanoma.

In the case of `O=C(O)c1ccc(-n2cc(/C=N/Nc3ccc(F)cc3)c(-c3cc4ccccc4oc3=O)n2)cc1`, the growth in the test with DU-145 prostate is 91.2%; with K-562 leukemia, 11.6%; in the test with MALME-3M melanoma, 79.8%; in the test on MDA-MB-231 breast, 83.7%; in the test on RXF 393 renal it was 113%; in the test with SF-268 CNS, 76.8%. The growth in the test with SF-295 CNS was 72.1%; in the test with SF-539 CNS, 85.9%; in the test with UACC-257 melanoma, 107%; in the test on M14 melanoma, 47.3%; in the test on HCT-15 colon, 33.9%; in the test with HT29 colon it was 91%. The growth was 85.6% in the test on SNB-75 CNS; 89.2% in the test on SNB-19 CNS; 104% in the test on U251 CNS; 69.8% in the test with PC-3 prostate; 93.6% in the test with SK-MEL-5 melanoma; 46.1% in the test with UACC-62 melanoma. In addition, the figures for the growth in the test with LOX IMVI melanoma and with SK-MEL-28 melanoma were 46.6% and 92.3%, respectively.

`CNc1nc(S(=O)c2ccc(C#N)cc2)nc2ccccc12` (stereo not given): the growth was 40.6% in the test on DU-145 prostate; 24.9% in the test on K-562 leukemia; 54.8% in the test with MALME-3M melanoma; 54.8% with MDA-MB-231 breast; 62.9% with RXF 393 renal; 87.8% with SF-268 CNS. Also, the growth was 99.5% in the test with SF-295 CNS; 92% with SF-539 CNS; 85.3% in the test on UACC-257 melanoma; 71.5% in the test with M14 melanoma; 81% in the test with HCT-15 colon; 81.8% in the test with HT29 colon. Moreover, the growth in the test on SNB-75 CNS was 60.5%; in the test with SNB-19 CNS, 90.8%; in the test with U251 CNS it was 83.1%; with PC-3 prostate it was 89.2%; in the test on SK-MEL-5 melanoma it was 83.6%; with UACC-62 melanoma it was 81%. In addition, the growth in the test on LOX IMVI melanoma was 76.5%; with SK-MEL-28 melanoma, 94.4%.
